# NS1 function inh: inhibitors of influenza NS1 protein function; hit rate 0.4% among 270,000; Potency, µM (doses to about 46.1 µM), without a hit: at the highest dose activity, positive = more growth; calls by dose curve; also: potency is read from the fitted curve at half-maximal effect; actives are rising curves; nearly all actives have a fitted effect of over 50% in size
#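 Recovery from NS1-induced slow growth read by OD600 in budding yeast switched to galactose assay medium (pH 6.0, -URA) at 1:100 dilution. Compound 23 nl per well; the matching strain lacking NS1 serves as control.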
# FBPA Giardia inh: Giardia lamblia aldolase inhibition | hit rate 0.71% among 290,000 | purified Giardia FBPA | Potency, µM (series often up to 59.6 µM), without a hit: at the top dose activity, negative = inhibition, actives largely listed as inhibitors; also: potency is read from the fitted curve at half-maximal effect; % is scaled to controls: 0 for no effect and ±100 for the full control effect; nearly all actives have a fitted effect of over 55% in size
#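 40 nM FBPA preincubated 10 min at RT with compound (up to 57.5 uM final), then substrate plus GAPDH/TPI/NAD/arsenate coupling and diaphorase/resazurin added. Fluorescence read after 20 min at RT, 525/598 nm.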
# Shiga inhibitor: inhibitors of Shiga toxin in Vero cells; hit rate 9.2% among 290,000; Vero cells, Shiga toxin protein synthesis inhibition reporter; inhibition, % at 38.7 µM; AID 2315; in the data active = inhibition mostly above about 28%, no sharp cut-off; inactive = mostly below about 43%; also: 0% is about no effect
# Cycloheximide cs: counter-screen for Shiga toxin inhibitors: cycloheximide protein synthesis inhibition; hit rate 12% among 300,000; AID 2314; cell reporter, cycloheximide protein synthesis inhibition counterscreen; max response, %; in the data active = max response mostly above about 13%, no sharp cut-off; inactive = mostly below about 14%; also: read at 38.3 µM for the half of the compounds with a filed dose; 0% is about no effect
# LmPK inhibitor: blocks Leishmania mexicana pyruvate kinase activity | purified LmPK, Kinase-Glo ATP luminescence, 1 h | hit rate 0.37% among 290,000 | Potency, µM (titrated, usually from 57.5 µM), for inactives: at the highest dose activity change, negative = inhibition, hits mostly inhibitors | Q27686; also: potency is read from the fitted curve at half-maximal effect; % is scaled to controls: 0 for no effect and ±100 for the full control effect
# Target sequence (Q27686 whole entry, looked up): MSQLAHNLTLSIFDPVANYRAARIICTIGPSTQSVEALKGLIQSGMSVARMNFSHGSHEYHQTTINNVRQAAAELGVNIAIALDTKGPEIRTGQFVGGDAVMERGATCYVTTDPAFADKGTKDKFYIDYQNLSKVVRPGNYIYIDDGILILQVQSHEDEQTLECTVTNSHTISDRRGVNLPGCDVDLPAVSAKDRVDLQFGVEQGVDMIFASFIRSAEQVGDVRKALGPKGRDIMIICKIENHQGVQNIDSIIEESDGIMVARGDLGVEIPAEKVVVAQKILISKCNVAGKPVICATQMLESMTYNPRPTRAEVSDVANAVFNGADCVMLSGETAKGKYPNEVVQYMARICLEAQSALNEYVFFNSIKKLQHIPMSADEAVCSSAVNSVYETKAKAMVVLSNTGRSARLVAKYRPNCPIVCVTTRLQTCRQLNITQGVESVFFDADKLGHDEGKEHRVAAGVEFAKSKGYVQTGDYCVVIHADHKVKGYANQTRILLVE
#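 Purified LmPK (0.1 nM) with 0.5 mM PEP and 0.1 mM ADP in imidazole buffer pH 7.2 with MgCl2/KCl, 1 h at room temperature. ATP formed was read by luciferase luminescence and normalized to no-enzyme and uninhibited controls.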
# An asterisk follows results filed as active; i = inactive; ? = inconclusive; / = not tested or not shown; + = active, no number; [ ] = remark or other dose. Shown are actives, neighbours in structure and some others; about 14% of the full set was active somewhere. Unless noted, calls follow the shape of the dose curve; as a rule, active = well fitted curve in the direction sought with a large enough effect; inconclusive = small, poorly fitted or top-dose-only effect, or another doubt; inactive = no such curve, though single readings can be large; an effect the other way counts as inactive or inconclusive.
SMILES,NS1 function inh,FBPA Giardia inh,Shiga inhibitor,Cycloheximide cs,LmPK inhibitor
N/C(=N\OC(=O)c1ccc2ccccc2c1)c1ccc(Br)cc1,3%,1%,19,6,1%
O=C(CSc1nncs1)NC(=O)Nc1ccc2c(c1)OCCO2,6%,2%,59*,45*,9%
CC(C)(C)c1ccc(C(=O)Nc2ccccc2NC(=O)c2ccco2)cc1,0%,?,29*,20*,2%
O=C(Nc1cccc(C(F)(F)F)c1)c1c(O)c2ccccc2[nH]c1=O,20%,8%,25,-6,-1%
COCCN=c1scc(-c2ccc3c(c2)NC(=O)CO3)n1/N=C(\C)c1ccc(O)cc1,10%,?,-3,-1,4%
Cc1ccc2nc(-c3ccccc3)c(-c3ccccc3)nc2c1,6%,1%,9,11,0%
COC1CCN(C(=O)C2CCC(=O)N(C3CCCCCC3)C2)CC1 (stereo unspecified),9%,/,52*,36*,-16%
CC1CCN(c2ccc(-c3nc(-c4ccccc4)no3)cc2[N+](=O)[O-])CC1,/,/,82*,44*,/
Oc1ccccc1/C=N/Nc1nc2ccccc2o1,-34%,13%,97*,62*,-11%
Cc1nc(SCN2C(=O)c3ccccc3C2=O)n[nH]1,6%,11%,-5,-1,2%
CC(C)(C)c1cc(NCCCn2ccnc2)n2ncc(-c3ccc(Cl)cc3)c2n1,-39%,1%,87*,58*,1%
COc1ccc([C@]23Cc4cc(OC)c(OC)cc4C(O2)C2=C(CCCC2=O)O3)cc1,2%,?,i,12,-2%[11.5 µM]
COc1ccc(-c2nnn(CC(=O)c3ccccc3)n2)cc1OC,-15%,-3%,-4,4,-1%
COC(=O)C1C(c2ccccc2)C(C(=O)OCc2ccco2)C1c1ccccc1 (stereo unspecified),-36%,-1%,125*,72*,1%
c1ccc(OCCCc2nc(-c3ccccn3)no2)cc1,-10%,-8%,42*,34*,-7%
CSc1ccccc1OCc1cc(C(=O)NCCN2CCCC(O)C2)no1 (stereo unspecified),-2%,/,-7,10,1%
S=C(NCCc1ccccc1)N1CCOCC1,2%,0%,75*,40*,0%
O=C(COc1ccccc1[N+](=O)[O-])c1ccccc1,-11%,-12%,25,25*,-4%
N#Cc1ccsc1NC(=O)CCc1ccccc1,1%,-4%,68*,32*,?
N#C/C(=C\c1c[nH]c2ccc(Br)cc12)c1ccccn1,4%,22%,22,13,1%
COc1cc(/C=C/[N+](=O)[O-])ccc1OCc1cccc(C(=O)O)c1,-1%,10%,131*,83*,-15%
CCOc1ccc(/C(O)=C2/C(=O)C(=O)N(c3cc(C)on3)C2c2ccc(C(=O)OC)cc2)cc1 (stereo unspecified),6%,?,6,9,-3%
CCCC(=O)NCC(c1cccs1)S(=O)(=O)c1ccc(C)cc1 (stereo unspecified),-18%,10%,-10,-4,9%
Cc1ccc(C)c(NC(=S)Nc2ncccc2C)c1,-75%,?,134*,36*,-1%
CCOC(=O)c1c(NC2OC(=O)c3c2ccc(OC)c3OC)sc(C(=O)OC(C)(C)C)c1C (stereo unspecified),5%,-2%,+,31*,3%
SMILES,NS1 function inh,FBPA Giardia inh,Shiga inhibitor,Cycloheximide cs,LmPK inhibitor
CCOC(=O)c1ccc(N=C2C(=S)N(c3ccc(C(=O)OCC)cc3)C(=N)N2/N=C/c2ccccc2)cc1,13%,0%,33*,12,0%
CC(C)(C)c1cc[n+](-c2[nH]c(=O)sc2/C=N/N=C(\[O-])c2cccnc2)cc1,6%,-5%,-7,4,0%
CCn1c(-c2ccccc2)csc1=Nc1ccc(S(=O)(=O)O)cc1,0%,26%,-7,-3,0%
Nc1ccc(N=Nc2ccccc2)cc1,/,4%,69*,41*,-13%
COC(=O)/C=C/COc1ccccc1[N+](=O)[O-],7%,4%,107*,43*,-19%
Cc1ccc(NC(=O)/C=C/c2ccc(Cl)cc2)nc1,-4%,-1%,50*,22*,0%
Cc1cccc2sc(NC(=O)C3=NN(c4ccccc4)C(=O)CC3)nc12,20%,-14%,-18,-1,-2%
O=C(CCC(=O)N1CCOc2ccccc21)NCCCN1CCN(Cc2ccccc2)CC1,28%,7%,23,-1,0%
CCOC(=O)C1(Cc2cccc(OC)c2)CCN(Cc2cccn2-c2ccccn2)CC1,-3%,0%,-13,-3,11%
O=C(CSc1ncccc1C(=O)O)Nc1ccc2c(c1)OCCO2,11%,-2%,82*,100*,-4%
O=C(Nc1ccc2c(c1)OCCO2)N1CCN(c2ccccc2)CC1,-10%,-2%,47*,20*,3%
COC(=O)c1ccc(NC(=O)Cc2ccccc2)cc1,-14%,1%,100*,50*,0%
CCc1cc(CNC(=O)c2ccc(OC3CCN(CCc4ccccc4)CC3)cc2)on1,-4%,-7%,-16,-3,2%
Clc1ccc2[nH]c(-c3ccccc3)cc2c1,-68%,-2%,70*,46*,-1%
O=C(NC1CC1)C1=C[C@@H](C2CCCCC2)C[C@@H](OCc2ccc(CO)cc2)O1,2%,4%,-7,1,3%
COc1ccc(N=Cc2c(O)c3ccccc3oc2=O)cc1,2%,-5%,61*,32*,16µM*
Nc1c(C(=O)Nc2ccc(F)cc2)sc(=S)n1-c1ccccc1F,/,-21%,60*,29*,0%
C/C(CC(=O)Nc1cc(Cl)ccc1Cl)=N\NC(=O)c1ccco1,10%,-18%,83*,51*,2%
Cc1cccc(-c2nc3ccccc3c(=O)n2N)c1,1%,7%,-6,1,-2%
O=C(N/N=C\c1ccc(Cl)cc1)C1=NOC2COC3(CCN(c4ccc([N+](=O)[O-])cc4)CC3)OCC12 (stereo unspecified),-2%,1%,-1,-1,1%
CNc1ncc(C(=O)c2ccccc2)s1,-26%,1%,70*,41*,-7%
C=CC(=O)c1ccc(CCCCCC)cc1,/,13%,26,6,/
CC1(C)Cc2c(sc(NC(=O)c3ccco3)c2C#N)CO1,-47%,-3%,22,28*,0%
CN1CCSc2ccc(C(=O)NCc3cccc(Br)c3)cc21,-15%,-10%,21,11*,-1%
Cc1c(N=Nc2c(O)[nH]c(=S)[nH]c2=O)c(=O)n(-c2ccccc2)n1C,-3%,?,-10,-1,1%
SMILES,NS1 function inh,FBPA Giardia inh,Shiga inhibitor,Cycloheximide cs,LmPK inhibitor
CCCC1c2ccc(C)n2CCN1C(=O)Nc1ccccc1Cl (stereo unspecified),3%,?,74*,26*,-2%
COc1cc2c(cc1OC)[C@@H]1O[C@](CCCCN3C(=O)c4ccccc4C3=O)(C2)Oc2cc(C)n(-c3ccccc3)c(=O)c21,24%,10%[12.9 µM],i,2,-1%[11.5 µM]
COc1cccc(CNc2ccc3c(c2)nc(C)n3C)c1OC,-16%,-14%,61*,33*,-6%
COc1ccc(CNC(=O)Cn2cccc2C(=O)c2ccccc2C)cc1,-11%,19%,60*,71*,-2%
COc1ccc(CNC(=O)CCn2nc(C)c3c(C)n(-c4ccccc4)nc3c2=O)c(OC)c1,-5%,-1%,-6,-2,1%
COc1ccc(CNC(=S)N/N=C(\C)c2ccc(OC)cc2)cc1,-4%,-3%,64*,15,0%
O=C(NC1CCCc2ccccc21)c1cc(Cl)ccn1 (stereo unspecified),-22%,-1%,-3,-2,-4%
CCc1nc(SCc2ccccc2)n[nH]1,-15%,1%,58*,25*,4%
